Screens as filed in PubChem BioAssay.
S2 tox: Viability Counterscreen for Primary qHTS for Inhibitors of ATXN expression; S2 cells (HEK-293 line with an ATXN2-luciferase reporter) viability, CellTiter-Fluor protease fluorescence, 24 h; Potency, µM (doses to about 56.7 µM), most hits filed as cytotoxic; 400,000 tested, 0.49% active; AID 651635, 2014; also: potency is read from the fitted curve at half-maximal effect; nearly all actives have a fitted effect of over 40% in size
ATXN2 expr inh: Primary qHTS for Inhibitors of ATXN expression; 360,000 tested, 0.72% active; HEK-293 ATXN2-luciferase reporter, luminescence, 24 h; Potency, µM (doses to about 57 µM), inactives show at the top dose activity change, negative = inhibition, actives largely listed as inhibitors; also: potency is read from the fitted curve at half-maximal effect; % is scaled to controls: 0 for no effect and ±100 for the full control effect; nearly all actives have a fitted effect of over 55% in size
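qHTS (up to 57 uM final) was run with 24 h compound exposure of reporter cells at 37 °C. Each well was multiplexed: SteadyGlo luminescence measured ATXN2-luciferase expression after a fluorogenic Gly-Phe-AFC viability readout (25 uM final).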
D3 antag: qHTS of D3 Dopamine Receptor Antagonist: qHTS | D(3) dopamine receptor (Homo sapiens), P35462 | D3R cells, DiscoveRx beta-arrestin luminescence, antagonist mode; stronger effect = lower value | max response, negative = inhibition, % | 360,000 tested, 2.5% active; in the data active = max response below about -50%; inconclusive = no clear call, values can overlap the other calls; also: % is scaled to controls: 0 for no effect and ±100 for the full control effect
Target sequence (P35462 whole entry, looked up): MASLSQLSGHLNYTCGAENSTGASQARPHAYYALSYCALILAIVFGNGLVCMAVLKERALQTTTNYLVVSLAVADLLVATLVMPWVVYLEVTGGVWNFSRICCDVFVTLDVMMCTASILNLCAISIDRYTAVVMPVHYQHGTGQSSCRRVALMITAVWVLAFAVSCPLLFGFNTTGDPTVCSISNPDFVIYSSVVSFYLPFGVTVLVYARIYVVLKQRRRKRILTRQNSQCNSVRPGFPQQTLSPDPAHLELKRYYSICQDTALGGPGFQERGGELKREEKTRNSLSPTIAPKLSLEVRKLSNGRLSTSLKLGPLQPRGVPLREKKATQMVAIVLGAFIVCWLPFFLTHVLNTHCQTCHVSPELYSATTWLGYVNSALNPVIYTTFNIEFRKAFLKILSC
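Cells expressing the human receptor were seeded at 1500 cells/well, incubated overnight at 37 degrees C in 5% CO2, then exposed to library compounds with dopamine controls for 90 minutes at 37 degrees C before luminescent detection.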
TGFb inhibitor: qHTS for Inhibitors of TGF-b. Potency, µM (doses to about 46.1 µM), for inactives: at the highest dose activity, negative = inhibition, actives largely listed as inhibitors. 410,000 tested, 1.2% active. HepG2 CAGA-GFP TGF-b/SMAD3 reporter, GFP fluorescence, 18 h; TGF-beta stimulated, 500 pg/mL final. AID 588855, 2011; also: potency is read from the fitted curve at half-maximal effect; % is scaled to controls: 0 for no effect and ±100 for the full control effect; nearly all actives have a fitted effect of over 65% in size
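HEPG2 CAGA-GFP, 1000 cells/well; 2 h settle, 37 C; cpd via pin tool; TGF-b 500 pg/mL final; 18 h, 37 C; GFP imaging ex488/em500-530; %Activity normalised to -TGF-b and +DMSO controls; CRC fit, curve class.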
HepG2 viability: qHTS for Inhibitors of TGF-b: Cytotox Counterscreen; HepG2 CAGA-GFP viability, ATP luminescence, 18 h; Potency, µM (top dose mostly 46.1 µM), without a hit: top-dose activity change, negative = cytotoxicity, most hits filed as cytotoxic; 410,000 tested, 0.76% active; also: potency is read from the fitted curve at half-maximal effect
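CellTiter-Glo luminescence gave cytotoxicity after 18 hours at 37 degrees C. The cells were HepG2 CAGA-GFP in 1% FBS DMEM, stimulated with 500 pg/mL TGF-beta after compound addition. %Activity was normalised to no-cell wells (complete cell-killing) and DMSO (no toxicity), and curves were fitted and classified.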
DRD3 agonist: qHTS of D3 Dopamine Receptor Agonist: qHTS; D3R DiscoveRx beta-arrestin cells, luminescence, 90 min; max activation, %; 410,000 tested, 0.58% active; AID 652048, 2013; in the data active = max activation above about 30%; also: 0% is about no effect
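Agonist-mode cell screen: cells plated at 1500/well and incubated overnight at 37 °C, then exposed to library compounds for 90 min at 37 °C. Detection reagent was added for 30–60 min at room temperature, and luminescence was read.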
* = called active by the depositor; i = inactive; ? = inconclusive; nt = not tested or not shown. An excerpt weighted towards active compounds, which were near 4.8% of everything screened. Unless noted, calls follow the shape of the dose curve; as a rule, active = well fitted curve in the direction sought with a large enough effect; inconclusive = small, poorly fitted or top-dose-only effect, or another doubt; inactive = no such curve, though single readings can be large; an effect the other way counts as inactive or inconclusive.

SMILES | S2 tox | ATXN2 expr inh | D3 antag | TGFb inhibitor | HepG2 viability | DRD3 agonist
O=C1[C@@H]2[C@H]3CC[C@H](C3)[C@@H]2C(=O)N1CCCCN1CCN(c2ncccn2)CC1 | i | -5.8% | nt | nt | nt | -10.0
COc1ccccc1-n1c(SCC(=O)NCC2CCCO2)nc2c([nH]c3ccccc32)c1=O (stereo unspecified) | ? | -9.0% | -57.4* | -7.6% | 1.4% | -19.4
COc1ccc(-c2nc3n(n2)C(c2ccc(OC)c(OC)c2)C(C(=O)Nc2cccnc2)=C(C)N3)cc1 (stereo unspecified) | nt | nt | nt | 1.9% | -6.9% | 8.5
CCCc1nc2cccnc2n1C1CCN(C(=O)Cn2nccc2C)CC1 | i | nt | nt | nt | nt | nt
CCN1CCN(C2=C(Cl)C(=O)N(Cc3ccccc3)C2=O)CC1 | i | 13.9% | -50.5* | -1.8% | -8.9% | -7.2
Cc1cccc(CN2CCN(CC(=O)NCCc3ccc(Cl)cc3)C2=O)c1 | i | -14.3% | nt | ? | -24.5% | -2.4
Cc1ccc2nc(COc3ccccc3NC(=O)c3ccccc3F)cc(=O)n2c1 | nt | nt | nt | 37.7% | -1.5% | 7.0
C#C[C@]1(O)CC[C@H]2[C@@H]3CCc4cc(OC5CCCC5)ccc4[C@H]3CC[C@@]21C | 31.6µM* | ? | 84.2 | 9.5% | -1.3% | 9.7
Cc1cc(C(=O)COC(=O)C2=NNC(=O)CC2)c(C)n1-c1cccc(C(F)(F)F)c1 | i | -18.8% | 19.7 | -19.9% | -25.0% | 40.5*
CN(C(=O)COc1ccccc1C(=O)NCCOc1ccccc1)c1ccccc1 | ? | ? | 12.3 | ? | -25.1% | 30.1*
COc1ccc(-c2cc3ccc(O)c(CN4CCC(C)CC4)c3oc2=O)cc1OC | nt | 9.2% | nt | -10.6% | 7.1% | -13.0
CN(C)C=Nc1ncc2c3ccccc3n(CCN(C)C)c2c1C#N | i | ? | -8.1 | ? | -5.9% | -1.5
Cc1ccc(NC(=O)[C@H](NC(=O)[C@@H]2Cc3ccccc3CN2)c2ccccc2)cc1 | i | 12.7% | -99.7* | -4.7% | -3.1% | -17.9
CCc1cnc2c(c1SC(C(C)=O)C(=O)N(C)C)c(=O)n(C)c(=O)n2C (stereo unspecified) | nt | ? | nt | 0.0% | 3.0% | 6.2
c1ccc(C2(Cn3ccc4ccccc43)OCCO2)cc1 | i | -2.8% | 27.3 | 7.4% | -1.7% | 71.5*
O=C(O)c1cccc(-n2cnc3cccnc32)c1 | nt | nt | nt | nt | 11.5% | 6.8
Cc1ccccc1N1CCN(C2CCCN(C(=O)CCC3(C)CC3)C2)CC1 (stereo unspecified) | i | -16.4% | -64.4* | -1.7% | -29.8% | -7.0
CCCN1CCN(CCCNC(=S)Nc2ccc3nc(N4CCN(CC)CC4)cc(C)c3c2)CC1 | i | nt | ? | -2.7% | -26.4% | -18.1
COc1c(C(=O)Nc2ccc(Cc3ccncc3)cc2)ccc2ccccc12 | i | -9.2% | 10.6 | ? | -11.7% | 34.2*
Cn1cccc1/C=C1\SC(=Nc2cccc(O)c2)NC1=O | 15.8µM* | nt | 3.0 | ? | -12.1% | -12.1
Clc1ccccc1OCCCCN1CCCCC1 | i | -23.1% | -94.8* | -2.7% | -26.7% | -24.8
O=C(NCc1ccccc1)NC1CC2CCC(C1)N2Cc1ccco1 (stereo unspecified) | i | 1.7% | -11.8 | ? | 0.2% | -3.7
CC1(C)CCC[C@@]2(C)[C@@H]1CC[C@@]1(C)OC(=O)C[C@H]21 | nt | -16.1% | nt | nt | nt | nt
